Data as given in the antibiotic and cytotoxicity screens of Wong et al. (2023).
Screen size: about 39,000 compounds; about 3,300 (8.5%) were called active. The sample as a whole holds a higher share of actives than the screen did.

Tested on: HepG2
Test: cytotoxicity call (relative viability < 0.9)
Details: 10 µM

Row | Structure (SMILES) | cytotoxicity call
1 | C[C@@H]1CN([C@@H](C)CO)C(=O)c2cc(NC(=O)Nc3ccc(F)cc3)ccc2O[C@@H](C)CCCCO[C@H]1CN(C)Cc1ccc2c(c1)OCO2 | active
2 | COc1ccc(NC(=O)Nc2ccc3c(c2)C(=O)N([C@H](C)CO)C[C@H](C)[C@H](CN(C)Cc2ccc4c(c2)OCO4)OCCCC[C@H](C)O3)cc1 | active
3 | C[C@H]1CN([C@@H](C)CO)C(=O)c2cc(NC(=O)Cc3ccccc3)ccc2O[C@@H]1CN(C)Cc1ccc(Cl)c(Cl)c1 | inactive
4 | C[C@@H]1CN([C@@H](C)CO)C(=O)Cc2cc(NS(=O)(=O)c3ccc(F)cc3)ccc2O[C@H]1CN(C)Cc1ccc(-c2ccccc2)cc1 | inactive
5 | O=C(C[C@H]1CC[C@@H]2[C@H](COC[C@H](O)CN2S(=O)(=O)c2ccccc2Cl)O1)NCc1ccccc1Cl | inactive
6 | Cc1noc(C)c1NC(=O)Nc1ccc2c(c1)C(=O)N([C@H](C)CO)C[C@@H](C)[C@H](CN(C)Cc1ccccc1)OCCCC[C@H](C)O2 | inactive
7 | C[C@@H]1CN([C@H](C)CO)C(=O)Cc2cc(NC(=O)CCN3CCOCC3)ccc2O[C@H]1CN(C)S(=O)(=O)c1ccccc1 | inactive
8 | CCCCCC[C@@H](O)CC=CCCCCCCCC(=O)O | inactive
9 | CC(C)NC(=O)Nc1ccc2c(c1)CC(=O)N([C@H](C)CO)C[C@H](C)[C@H](CN(C)S(=O)(=O)c1ccc(F)cc1)O2 | inactive
10 | Cc1noc(C)c1NC(=O)N(C)C[C@@H]1Oc2cc(Br)ccc2S(=O)(=O)N([C@H](C)CO)C[C@@H]1C | inactive
11 | Cc1noc(C)c1NC(=O)Nc1ccc2c(c1)C(=O)N([C@@H](C)CO)C[C@@H](C)[C@@H](CN(C)S(C)(=O)=O)O2 | inactive
12 | S=c1[nH]cnc2nc[nH]c12 | active
13 | CN(C)CC#Cc1ccc([C@@H]2[C@@H](CO)N3C(=O)CN(C(=O)c4cccnc4)C[C@@H]23)cc1 | inactive
14 | C[C@@H]1CCCCO[C@H](CN(C)C(=O)Nc2ccccc2)[C@H](C)CN([C@H](C)CO)C(=O)c2cc(NC(=O)NC3CCCCC3)ccc2O1 | inactive
15 | CO[C@@H]1CN(C)C(=O)c2cc(NC(=O)Nc3ccccc3F)ccc2OC[C@H](C)N(Cc2ccccc2C(=O)O)C[C@H]1C | inactive
16 | O=c1[nH]cc(Nc2ccccc2)c(=O)[nH]1 | inactive
17 | CC(C)C(N)C(=O)OCCOCn1cnc2c(=O)[nH]c(N)nc21.Cl (stereo not given) | inactive
18 | Cc1ccc(C(=O)N(CCCN)[C@@H](c2nc3cc(Cl)ccc3c(=O)n2Cc2ccccc2)C(C)C)cc1 | active
19 | CN1CCN(C(=O)C[C@H]2CC[C@@H]3[C@H](COC[C@H](O)CN3C(=O)C3CCOCC3)O2)CC1 | inactive
20 | C[C@H]1CCCCO[C@H](CN(C)C(=O)Nc2ccc(C(F)(F)F)cc2)[C@@H](C)CN([C@@H](C)CO)C(=O)c2cc(NC(=O)Nc3ccc(F)cc3)ccc2O1 | inactive
21 | C[C@@H]1CCCCO[C@@H](CN(C)Cc2ccc(C(F)(F)F)cc2)[C@H](C)CN([C@@H](C)CO)C(=O)c2cc(NC(=O)NC3CCCCC3)ccc2O1 | active
22 | C[C@@H]1CCCCO[C@H](CN(C)C(=O)Nc2ccccc2)[C@H](C)CN([C@H](C)CO)C(=O)c2cc(NC(=O)c3ccncc3)ccc2O1 | inactive
23 | c1nc(N2CCOCC2)nc(N2CCOCC2)n1 | inactive
24 | COc1ccc2c3c(n(c2c1)C)[C@H](CO)N(C[C@]13CCN(CC1)C(=O)Nc1ccc(cc1F)F)C(=O)Nc1ccc(cc1)F | inactive
25 | C[C@@H]1CN([C@H](C)CO)C(=O)c2cc(NC(=O)Nc3ccc4c(c3)OCO4)ccc2O[C@@H]1CN(C)C(=O)Nc1cccc2ccccc12 | inactive

Row | Structure (SMILES) | cytotoxicity call
26 | CCCCCCCCCCCC(=O)OCN1C(=O)CCc2ccc(OCCCCN3CCN(c4cccc(Cl)c4Cl)CC3)cc21 | inactive
27 | Cc1cc(C(=O)Nc2cccc3c2O[C@H](CN(C)Cc2ccc(C(=O)O)cc2)[C@H](C)CN([C@H](C)CO)C3=O)n(C)n1 | inactive
28 | COc1ccc(CN(C)C[C@H]2OCCCC[C@@H](C)Oc3ccc(NC(=O)Nc4ccc(C(F)(F)F)cc4)cc3C(=O)N([C@H](C)CO)C[C@@H]2C)cc1 | active
29 | C[C@@H]1CCCCO[C@H](CN(C)S(=O)(=O)c2ccccc2)[C@H](C)CN([C@@H](C)CO)C(=O)c2cc(NC(=O)NC3CCCCC3)ccc2O1 | inactive
30 | C[C@H](CO)N1C[C@H](C)[C@H](CN(C)C(=O)CN(C)C)Oc2cc(C#CCC3CCCC3)ccc2S1(=O)=O | inactive
31 | C[C@H]1CN([C@@H](C)CO)C(=O)Cc2cc(NS(C)(=O)=O)ccc2O[C@@H]1CN(C)S(=O)(=O)c1ccccc1 | inactive
32 | Cc1cc(C)c(-c2ccc(NC(=O)[C@H](Cc3ccc(C(=O)NCCS(=O)(=O)O)cc3)c3ccc(-c4ccc(C(C)(C)C)cc4)cc3)cc2)c(C)c1 | active
33 | C[C@H](CO)N1C[C@H](C)[C@@H](CN(C)Cc2ccc(-c3ccccc3)cc2)Oc2c(NS(=O)(=O)c3ccc(F)cc3)cccc2C1=O | active
34 | O=C(CCCCCCC(=O)Nc1ccc([C@H]2O[C@@H](CSc3ccncc3)C[C@H](c3ccccc3)O2)cc1)NO | inactive
35 | Cc1ccc(S(=O)(=O)Nc2ccc3c(c2)CC(=O)N([C@@H](C)CO)C[C@H](C)[C@@H](CN(C)S(=O)(=O)c2cccs2)O3)cc1 | inactive
36 | NCCCn1c2c(c3ccccc31)CCCC2 | active
37 | CC(C)NC(=O)N(C)C[C@@H]1Oc2ccc(NC(=O)C3CCCCC3)cc2CC(=O)N([C@@H](C)CO)C[C@H]1C | inactive
38 | O=C(Cc1ccncc1)NCC[C@@H]1CC[C@H](NC(=O)C2CCOCC2)[C@H](CO)O1 | inactive
39 | O=C(CN1CCOCC1)NCC[C@H]1CC[C@@H](NC(=O)c2ccccc2F)[C@@H](CO)O1 | inactive
40 | CCNc1nc(SCC(N)=O)nc(N2CCOCC2)n1 | inactive
41 | COc1ccc(NC(=O)Nc2ccc3c(c2)CC(=O)N([C@H](C)CO)C[C@@H](C)[C@H](CN(C)Cc2ccc(-c4ccccc4)cc2)O3)cc1 | inactive
42 | C[C@@H]1CN([C@H](C)CO)C(=O)c2cccc(NS(=O)(=O)c3cn(C)cn3)c2O[C@@H]1CN(C)C(=O)Nc1ccc(F)cc1 | inactive
43 | C[C@@H]1CN([C@H](C)CO)C(=O)c2cccc(NC(=O)c3ccncc3)c2O[C@@H]1CN(C)Cc1ccc2c(c1)OCO2 | inactive
44 | Cn1cc(S(=O)(=O)Nc2ccc3c(c2)OCCO3)c(=O)n(C)c1=O | inactive
45 | COc1ccc(NC(=O)Nc2ccc3c(c2)CC(=O)N([C@@H](C)CO)C[C@@H](C)[C@@H](CN(C)Cc2ccc(-c4ccccc4)cc2)O3)cc1 | active
46 | Cc1noc(C)c1S(=O)(=O)Nc1ccc2c(c1)C(=O)N([C@@H](C)CO)C[C@@H](C)[C@@H](CN(C)C(=O)Nc1ccccc1)OCCCC[C@@H](C)O2 | inactive
47 | Cc1noc(C)c1S(=O)(=O)Nc1ccc2c(c1)C(=O)N([C@H](C)CO)C[C@H](C)[C@@H](CN(C)Cc1ccc(C(F)(F)F)cc1)OCCCC[C@H](C)O2 | inactive
48 | COc1ccc(NC(=O)Nc2ccc3c(c2)[C@@H]2C[C@@H](CC(=O)NCC(F)(F)F)O[C@@H](CO)[C@@H]2O3)cc1 | inactive
49 | C[C@H]1CN([C@@H](C)CO)C(=O)Cc2cc(NC(=O)Nc3ccc4c(c3)OCO4)ccc2O[C@@H]1CN(C)Cc1ccc(C(=O)Nc2ccccc2N)cc1 | inactive
50 | C[C@@H]1CCCCO[C@H](CN(C)S(=O)(=O)c2ccccc2)[C@@H](C)CN([C@H](C)CO)C(=O)c2cc(NS(=O)(=O)c3cn(C)cn3)ccc2O1 | inactive
